# Screening results (PubChem BioAssay)
# An excerpt weighted towards active compounds, which were near 6.7% of everything screened.
# Bead autofluor = flagged as autofluorescent in microsphere protease counterscreen; compound autofluorescence counterscreen, microsphere flow cytometry; active compounds read high; fluorescence intensity (test concentration not listed); actives 3.1% (n = 360,000); AID 624483; in the data active means fluorescence intensity above about 16000; inconclusive means no clear call, values can overlap the other calls
# Anthrax LF inh2 = anthrax lethal factor protease inhibition. P15917. multiplex microsphere protease cleavage assay, LF. inhibition, % at 10 µM. actives 0.12% (n = 360,000). AID 588501; further: plate controls were buffer without enzyme for full effect and enzyme alone for no effect
# Target sequence (P15917 whole entry, looked up): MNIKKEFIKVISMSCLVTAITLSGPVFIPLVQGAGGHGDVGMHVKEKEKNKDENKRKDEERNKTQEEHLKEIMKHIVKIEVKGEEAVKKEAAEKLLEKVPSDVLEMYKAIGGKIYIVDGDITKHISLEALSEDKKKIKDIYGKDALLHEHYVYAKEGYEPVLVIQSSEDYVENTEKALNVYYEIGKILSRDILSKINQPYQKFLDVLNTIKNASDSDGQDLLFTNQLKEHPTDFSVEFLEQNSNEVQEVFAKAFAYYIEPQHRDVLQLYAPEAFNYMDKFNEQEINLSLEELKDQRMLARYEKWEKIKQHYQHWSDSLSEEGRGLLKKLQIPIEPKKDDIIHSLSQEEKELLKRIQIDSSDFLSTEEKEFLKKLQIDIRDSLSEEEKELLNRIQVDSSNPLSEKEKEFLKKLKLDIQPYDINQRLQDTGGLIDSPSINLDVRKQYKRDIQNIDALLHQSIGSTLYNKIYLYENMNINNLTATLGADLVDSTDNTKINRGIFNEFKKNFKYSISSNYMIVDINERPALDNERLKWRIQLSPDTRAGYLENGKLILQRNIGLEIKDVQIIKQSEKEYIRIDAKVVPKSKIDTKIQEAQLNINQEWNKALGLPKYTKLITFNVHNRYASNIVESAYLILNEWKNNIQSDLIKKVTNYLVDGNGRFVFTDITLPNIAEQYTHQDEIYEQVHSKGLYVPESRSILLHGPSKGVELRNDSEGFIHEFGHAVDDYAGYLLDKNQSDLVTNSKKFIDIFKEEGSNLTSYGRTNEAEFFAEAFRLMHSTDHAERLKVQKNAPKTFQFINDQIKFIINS
# BoNT-F LC inh = inhibitors of Botulinum neurotoxin F light chain protease | Multiplex microsphere protease cleavage assay, flow cytometry | inhibition, % at 10 µM | actives 0.22% (n = 360,000) | AID 588497; in the data active means inhibition above about 35%, passing the limit was not always enough; inconclusive means no clear call, values can overlap the other calls; further: plate controls were buffer without enzyme for full effect and enzyme alone for no effect
# BoNT-A LC inh2 = blocks Botulinum neurotoxin A light chain protease | multiplex microsphere protease substrate cleavage, flow cytometry | inhibition, % at 10 µM | actives 0.17% (n = 360,000) | AID 588499; further: plate controls were buffer without enzyme for full effect and enzyme alone for no effect
# Mtb FBA inh = Mtb fructose-bisphosphate aldolase inhibition. P9WQA3. purified M. tuberculosis FBA, fluorescence read-out. inhibition, % at 1 µM. actives 2.3% (n = 360,000); in the data active means inhibition above about 27%;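 further: 0% = vehicle and 100% = reference inhibitor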
# GDH-TPI inh = inhibits GDH-TPI coupling enzymes, artifact for Mtb FBA screen. inhibition, % at 4.8 µM. GDH-TPI coupled enzyme counterscreen, NADH absorbance. actives 1.2% (n = 360,000); in the data active means inhibition above about 30%;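 further: 0% = DMSO wells and 100% = wells lacking the enzyme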
# An asterisk follows results filed as active; ? = inconclusive; . = no result shown; + = active, no number. Unless noted, no stated cut-off is given here; in the data, active means inhibition above about 30%; inconclusive means no clear call, values can overlap the other calls; inactive means below that.
SMILES,Bead autofluor,Anthrax LF inh2,BoNT-F LC inh,BoNT-A LC inh2,Mtb FBA inh,GDH-TPI inh
CCOc1ccc(C(=O)N2CCN(c3cccc(C)c3C)CC2)cc1,17197*,-1,-6,-2,0,4
CC(C)(C)CC(C)(C)NC(=S)Nc1ccc2nc(-c3ccccn3)c(-c3ccccn3)nc2c1,6947,18,18,42*,12,6
CCCC1=C(C(=O)OCC)C(c2cc(Cl)cc(OC)c2OCc2ccccc2)NC(=O)N1 (stereo unspecified),21474*,0,2,2,-3,-4
CC1(C)CC(=O)c2c(O)cc(OCc3ccc([N+](=O)[O-])cc3)cc2O1,24979*,-2,-3,?,-1,0
C[C@@]12C(=O)N(c3ccccc3)C(=O)N1[C@@H]1c3ccccc3OC[C@@H]1[C@H]2c1ccccc1,4071,1,-4,0,0,0
COCCCNC(=O)/C=C/c1cccc(Cl)c1,20665*,-3,-2,0,1,-6
O=C1CN(C(=O)CSc2nnnn2-c2ccc(Cl)cc2)c2ccccc2N1,21884*,-2,3,?,-1,4
COC(=O)c1cccnc1-n1c(=O)c2cccnc2n(Cc2ccc(Cl)cc2)c1=O,22186*,-1,2,0,-1,-14
O=C1N=C(N2C=CC(=C3C=CNC=C3)C=C2)/C(=C/N=NC(=O)c2ccccc2O)S1,5568,-1,-3,-2,-5,53*
CCOC(=O)c1cnn(CCOC(=O)c2ccccc2F)c1NC(=O)c1ccccc1F,6708,-12,-39,-7,-1,9
COCC(C)NC(C(=O)Nc1ccc(C)c(Cl)c1)c1ccccc1 (stereo unspecified),21763*,-3,1,?,0,4
COc1ccc2c(C#CCCO)c(-c3ccc(S(C)(=O)=O)cc3)sc2c1,3190,5,7,1,+,29
CCc1nnc(NC(=O)CSc2nnc(CNc3cccc(C)c3)n2-c2ccccc2)s1,8374,-11,3,3,-2,-2
COc1cccc2cc(C(=O)N3CCCCCCC3)c(=O)oc12,4765,-10,?,-6,2,3
COc1cccc(C(=O)Nc2c(F)c(F)c(F)c(F)c2F)c1,20193*,1,-5,-2,2,-8
CCOC(=O)c1c(C)[nH]c(C(=O)CSc2ccc(Cl)cc2)c1C,16362*,-24,-1,?,0,16
O=C(COC(=O)c1cnccn1)NCc1ccccc1,20877*,1,-4,-1,-1,-15
O=C(N/N=C/c1ccc[nH]1)c1cc(-c2cccs2)nc2ccccc12,4223,-8,-4,-1,8,14
Cn1c(=O)c2c(ncn2CC(=O)NC[C@H]2O[C@@H](n3cnc4c(N)ncnc43)[C@H](O)[C@@H]2O)n(C)c1=O,3826,1,-4,-1,5,-3
O=C(C(=O)N1CCOCC1)c1cn(Cc2ccc(F)cc2)c2ccccc12,4275,0,1,0,-4,32*
CC(C)(C)NC(=O)CN(C(=O)Cn1nnc(-c2ccccc2F)n1)c1cccc2c1CCCC2,17013*,-1,-2,-1,-5,18
O=C(Nc1cccc2c1C(=O)NC2=O)c1ccc(N2C(=O)CCC2=O)cc1,3473,1,-3,0,11,2
Cc1ccc(NC(=O)CSc2nnc([C@@H]3CCCN3C(=O)OC(C)(C)C)o2)c(C)c1,2651,0,-1,0,-3,0
Nc1nc(COC(=O)C2CC(=O)N(CCc3ccccc3)C2)nc(Nc2ccccc2)n1 (stereo unspecified),3658,-9,0,0,-3,2
Cc1cc(C)n2nc(C(=O)OCC(=O)N(C)Cc3ccccc3)nc2n1,.,.,.,.,-1,13
SMILES,Bead autofluor,Anthrax LF inh2,BoNT-F LC inh,BoNT-A LC inh2,Mtb FBA inh,GDH-TPI inh
Oc1ccc(C=NNC(=S)Nc2ccc(F)cc2)c(O)c1,3889,-3,-8,0,2,29
CCc1ccc(CNCCNCC(C)O)cc1 (stereo unspecified),21353*,-1,-9,-2,-4,0
CSCCC(=O)Nc1ccc(C(C)=O)cc1,8819,0,6,1,0,2
CC(C)C(=O)O/N=C1\CCS(=O)(=O)c2sccc21,3191,0,-4,0,-3,3
CCN(CC)C(=O)C1CCCN(Cc2ccc(F)c(F)c2)C1 (stereo unspecified),11009,-2,0,2,5,11
O=c1c2c(nc3nc(Cc4ccccc4)[nH]n13)CCC2,3371,3,10,1,2,7
